Sfp inh = inhibitors of Bacillus subtilis Sfp phosphopantetheinyl transferase | Biochemical Sfp PPTase activity, qHTS | Potency, µM, most hits filed as inhibitors | hit rate 3.5% among 310,000 | AID 1490;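 note: the enzyme is Sfp with the accession as filed and its product quenches rhodamine fluorescence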
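Step 1, compound plus 15 nM Sfp-PPTase, 15 min, room temperature. Step 2, add rhodamine-CoA (5 uM) and BHQ-2-YbbR (12.5 uM). Step 3, read 525/598 nm fluorescence at 0 and 30 min.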
HP1b binding inh = blocks HP1-beta chromodomain binding to methylated histone tails | P83916 | AlphaScreen HP1-beta / biotin-H3K9me3 peptide binding | Potency, µM (top dose mostly 114 µM), most hits filed as inhibitors | hit rate 0.56% among 390,000 | AID 540317; note: nearly all actives have a fitted effect of over 70% in size
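AlphaScreen: HP1-beta (50 nM) preformed 30 min with biotin-H3(1-18)K9me3 peptide (50 nM) in PBS pH 7.4, 0.01% Tween-20. Compound added for 30 min at RT, then streptavidin donor/nickel chelate acceptor beads (10 ug/mL) for 30 min.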
JMJD2A Tudor = blocks the human JMJD2A Tudor domain; hit rate 4.4% among 390,000; Potency, µM (series often up to 114 µM), most hits filed as inhibitors; AlphaScreen JMJD2A-Tudor / H3K4me3 peptide binding; O75164; note: nearly all actives have a fitted effect of over 50% in size
G9a inh = blocks human histone lysine methyltransferase G9a; Q96KQ7; hit rate 8.8% among 350,000; G9a H3K9 monomethylation, AlphaScreen, 2 h; Potency, µM (series often up to 102 µM), usual class: inhibitors; AID 504332; note: nearly all actives have a fitted effect of over 75% in size
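Compounds were preincubated with 20 nM G9a for 15 min, after which biotinylated H3K9 peptide (500 nM) and SAM (20 uM) started a 2 h room-temperature reaction. Monomethylated product was quantified by antibody-based AlphaScreen chemiluminescence.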
BAZ2B block = BAZ2B (human) inhibition; Potency, µM (top dose mostly 114 µM), most hits filed as inhibitors; Q9UIF8; hit rate 4.4% among 360,000; AID 504333; AlphaScreen BAZ2B-H3K14Ac peptide displacement; note: nearly all actives have a fitted effect of over 60% in size
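BAZ2B (50 nM) with biotin-H3(5-23)K14Ac peptide (50 nM) in PBS pH 7.4, 0.01% Tween-20, preformed 30 min, then compound 30 min at room temperature; top concentration 110uM. AlphaScreen streptavidin donor/nickel chelate acceptor beads (10 ug/mL final), 20 min dark, signal read.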
Large screens that a line does not name were inactive; ! = a repeat was not active. Sampled rows, rich in hits. Any-hit rate of the full collection: about 12%. Calls come from the whole dose curve; as a rule, active = well fitted curve in the direction sought with a large enough effect; inconclusive = small, poorly fitted or top-dose-only effect, or another doubt; inactive = no such curve, though single readings can be large; an effect the other way counts as inactive or inconclusive.

NC(N)=N/N=C/c1cc([N+](=O)[O-])ccc1O	none
Cc1ccc(C)c(S(=O)(=O)Nc2cc(SCC(=O)O)c(O)c3ccccc23)c1	Sfp inh 3.5µM, HP1b binding inh inconclusive, JMJD2A Tudor 40µM, G9a inh 1.1µM, BAZ2B block 20µM
CCCn1c(SCc2nc(N)nc(N3CCCCC3)n2)nc2c1c(=O)n(C)c(=O)n2C	none
C=CCn1c(SCC(=O)N(CC)C2CCS(=O)(=O)C2)nc2sc3c(c2c1=O)CCC3 (stereo not drawn)	none (no result: Sfp inh)
CC(=O)OC[C@H]1O[C@@H](O/N=C/[C@@H](C)[C@H](OCc2ccccc2)C(C)C)[C@H](OC(C)=O)[C@@H](OC(C)=O)[C@@H]1OC(C)=O	G9a inh 50µM (no result: HP1b binding inh, JMJD2A Tudor)
Cc1cc(=O)n2[nH]c(N)c(N=Nc3ccccc3)c2n1	none
O=C(CSc1ncccc1-c1nc2ccccc2[nH]1)N1CCN(c2ccccc2F)CC1	none
CCN1C(=O)C(NC(C)=O)c2cc(OC)ccc21 (stereo not drawn)	G9a inh 50.1µM
CC(=O)c1cccc(OCc2cc(C(=O)N(C)CCc3ccccn3)no2)c1	none
COc1ccccc1CN1CCNC(=O)C1CC(=O)NC1CCCCCC1 (stereo not drawn)	G9a inh 16µM
CN(C)/N=C/c1cc([N+](=O)[O-])ccc1O	BAZ2B block inconclusive
O=C(O)COc1ccc2c(c1)O/C(=C\c1ccco1)C2=O	Sfp inh inconclusive, HP1b binding inh 39.8µM, JMJD2A Tudor 20µM, G9a inh 10µM, BAZ2B block 39.8µM
C/C(=N\Nc1ccc(F)cc1)c1ccc(N2CCOCC2)c(F)c1	G9a inh 28µM
O=C(COc1ccc(S(=O)(=O)NC2CCCCC2)cc1)NC1CC1	none (no result: G9a inh)
Cc1cc(C)n(/N=C/c2ccc(C(C)C)cc2)c(=O)c1C#N	none
CC(C)C/C(O)=C/c1nc2cc(Cl)ccc2oc1=O	Sfp inh 56.2µM, JMJD2A Tudor inconclusive, G9a inh 35.5µM, BAZ2B block inconclusive
Cc1c(C#N)c(NC(=O)CCl)n(Cc2ccccc2)c1C	G9a inh 56.2µM, BAZ2B block inconclusive
Cc1c(Cl)ccc2c1NC(=O)[C@]21N[C@@H](CCC(N)=O)[C@H]2C(=O)N(c3ccc(F)cc3)C(=O)[C@H]21	G9a inh 14.1µM
COc1ccc(-n2nnnc2-c2ccccc2)cc1	none
O=C(Nc1ccc(N2CCOCC2)cc1)Nc1cnsn1	Sfp inh 28µM, G9a inh inconclusive
O=C(N/N=C/c1ccc(O)cc1O)c1ccc(NC(=O)C2CCCCC2)cc1	none
CCOc1ccc(S(=O)(=O)Nc2cc(SCC(=O)O)c(O)c3ccccc23)cc1	HP1b binding inh 13µM, JMJD2A Tudor 22µM, G9a inh inconclusive, BAZ2B block 50µM
CCC(=O)Nc1nnc(-c2cccs2)s1	none
O=C1O[C@H]([C@@H](O)CO)C(O)=C1O	G9a inh 13µM!
COc1ccc(-c2cc(-c3ccc(O)cc3)nc(N)c2C#N)cc1OC	Sfp inh inconclusive
CN1CCN(Cc2nc(N)nc(Nc3ccc4c(c3)OCCO4)n2)CC1	JMJD2A Tudor inconclusive, BAZ2B block 50µM
Cc1sc(N)c(C(=O)c2ccccc2)c1C	Sfp inh 16µM, BAZ2B block inconclusive (no result: G9a inh)
O=C(CN1CCN(c2ccccc2F)CC1)NCc1ccc(Cl)cc1	none (no result: G9a inh)
O=S(=O)(NCCc1cn2ccccc2n1)c1ccc2c(c1)OCCO2	none
COc1cc(C)c(CN2CCC(Cc3ccccc3)CC2)cc1C	JMJD2A Tudor 28µM, BAZ2B block 56µM (no result: G9a inh)
C/C=C/C=C/C(=O)Nc1nccs1	Sfp inh 35.5µM, JMJD2A Tudor inconclusive
O=C(COC(=O)Cc1ccccc1[N+](=O)[O-])NCc1ccccc1Cl	none
O=C(/C=C/c1ccc(-c2ccccc2[N+](=O)[O-])o1)c1ccccc1	Sfp inh inconclusive, HP1b binding inh inconclusive, JMJD2A Tudor inconclusive, G9a inh 32µM, BAZ2B block 11µM
COc1ccc(-c2n[nH]c(=S)n2-c2ccc(Br)cc2)cc1OC	JMJD2A Tudor 50.1µM, G9a inh 1.58µM
CC(=O)Nc1scc(-c2ccccc2)[n+]1-c1ccc(C)cc1	G9a inh 50.1µM, BAZ2B block inconclusive
O=C(Nc1nc(-c2cccs2)cs1)C1CC(=O)N(c2ccc3c(c2)OCCO3)C1 (stereo not drawn)	none (no result: Sfp inh, G9a inh, BAZ2B block)
Cc1cc(C)n2nc(SCC(=O)Nc3c(C)n(C)n(-c4ccccc4)c3=O)nc2n1	G9a inh 45µM, BAZ2B block inconclusive
COC(=O)c1c(NC(C)=O)sc(Cc2ccccc2)c1C	none
Cc1ccc(C(C2C(=O)CC(C)(C)CC2=O)C2C(=O)CC(C)(C)CC2=O)s1	Sfp inh 50µM, G9a inh 45µM, BAZ2B block inconclusive
CC(C)c1ccc(Nc2nnc(SCC(=O)Nc3ncc(S(=O)(=O)c4ccc([N+](=O)[O-])cc4)s3)s2)cc1	G9a inh 35.5µM
COCCn1c(=O)c(C)nc2cnc(Nc3ccccc3)nc21	none (no result: HP1b binding inh, JMJD2A Tudor, BAZ2B block)
CCOC(=O)c1c(-c2ccc(C)s2)csc1N	Sfp inh 11.2µM, HP1b binding inh inconclusive, JMJD2A Tudor inconclusive, G9a inh inconclusive, BAZ2B block inconclusive
Clc1ccccc1-c1nn2c(Cn3cnc4ccccc43)nnc2s1	Sfp inh 44.7µM, HP1b binding inh inconclusive, G9a inh 2.82µM
Cc1ccc(C(=O)N/C(=C/c2ccco2)C(=O)NCCCn2ccnc2)cc1	G9a inh inconclusive, BAZ2B block 31.6µM

Source: PubChem (National Center for Advancing Translational Sciences (NCATS))
